Results published in ChEMBL document CHEMBL3988442, “University of Dundee, Small-Polar-MMV Screening Library” (2021).
Among all 48,000 compounds or so, about 13,000 (27%) showed an effect of 50% or more. This is one part of the list.

test system: Wolbachia pipientis; test: Anti-Wolbachia Cell-Based Screen; assay type: functional; parameters: scale not given: in the data most compounds retested in dose-response had high values; settings: 5 µM

Structure (SMILES) | Percent Effect
c1cc(CN2CCCC2c2noc(C3CC3)n2)on1 (stereo unspecified) | 95.79%
CNC(=O)N1CCN(C(=O)C(C)C)CC2(CC(=O)N(C)C2)C1 (stereo unspecified) | -13.05%
CS(=O)(=O)CCCOc1cccc(-n2ccnc2)c1 | 0.659%
CCOC(=O)C1CCN(C(=O)CN2CCCC2c2cc(C)no2)CC1 (stereo unspecified) | -7.861%
CC(C)OCCCNC(=O)[C@@]12CNC[C@@H]1CN(S(C)(=O)=O)C2 | 4.002%
CSCCc1nc(C(C)C)nn1-c1ccncc1C | -5.681%
O=c1cc(CN2CCCC2)nc2n1CCCN(CC1CCOCC1)C2 | 2.964%
CCc1cc(NC(=O)N2CCC(Oc3cccnc3)C2)n(C)n1 (stereo unspecified) | -19.7%
O=C1OCCN1CCCN1CCCC1c1ccc(O)cc1 (stereo unspecified) | -23.79%
O=C(O)C(F)(F)F.O=C(O)C(F)(F)F.c1cncc(N2CCCn3nnc(CN4CCCCC4)c3C2)c1 | 109.4%
CCN1CCCC1Cn1ccc2c(OC)c(OC)ccc2c1=O (stereo unspecified) | -2.049%
CCOCCC(=O)Nc1cc(C(N)=O)ccc1N1CCCC(C)C1 (stereo unspecified) | -3.919%
Cc1cc(N2CCCC(c3n[nH]c4ncccc34)C2)ncn1 (stereo unspecified) | 73.09%
O=C(O)[C@@H]1CCN(C(=O)c2cscn2)[C@@H]1c1ccc(F)cc1 | 132.5%
CCOc1ccc(N(CCC#N)C(=O)c2ccnc(SC)c2)cc1 | 9.969%
O=C(NCCNS(=O)(=O)C1CCCCC1)c1ccccc1 | 130.7%
Cc1nc(CCNC(=O)C2CC(=O)N(C(C)(C)C)C2)sc1C (stereo unspecified) | 2.949%
CN1C[C@H]2CCN(C(=O)NC3CCCC3)CC[C@H]2S1(=O)=O | 24.31%
CS(=O)(=O)c1ccc(OCCNCc2cccc(F)c2)cc1 | -4.841%
COc1ccc(-c2cc(=O)n3c(n2)CCCCC3)cc1 | 99.63%
O=C(NCCOc1ncc(Cl)cc1Cl)c1cccnc1 | 0.5232%
COc1ccc(C(=O)N2CC(=O)N(C3CCC3)CC(O)C2)cc1OC (stereo unspecified) | 103.9%
CC1CCN(CCNC(=O)C2CCN(C(=O)C(C)(C)C)CC2)CC1 | 2.038%

Structure (SMILES) | Percent Effect
Cc1ccccc1C(C(=O)N(Cc1cnn(C)c1)CC(C)C)N(C)C (stereo unspecified) | -6.978%
Cc1nc2c(c(C)c1CC(=O)Nc1cccc(C#N)c1)c(=O)[nH]n2C | -6.097%
O=C(CCc1cccnc1)Nc1ccc(OCC2CCOCC2)cc1 | -6.342%
Cn1cc(Cl)cc1C(=O)N1CCCN(Cc2cccs2)CC1 | 6.765%
CC[C@@H]1N(Cc2ccoc2)CCC[C@]12CCC(=O)N2CCOC.O=C(O)C(F)(F)F | 119.5%
CCn1cnnc1CNC(=O)N1CCC(OCc2ccccc2)CC1 | 128.6%
CC(C)(C)c1nnc(CN2CCCC(c3cc(C(N)=O)[nH]n3)C2)o1 (stereo unspecified) | 1.877%
CS(=O)(=O)NC1CCN(CCc2ccccc2)CC1 | -1.788%
CCN1Cc2c(C(=O)NC)ncn2-c2ccccc2S1(=O)=O | -8.627%
Cc1ccccc1OC(C(=O)N1CCC2(CC1)CN(C)C(=O)O2)C(C)C (stereo unspecified) | -8.932%
COCC1COCCC12CCN(S(=O)(=O)c1ccccc1C)CC2 (stereo unspecified) | 121.7%
CC1CNC(=O)CCN1Cc1cc(O)c2cccc(F)c2n1 (stereo unspecified) | -25.66%
CC(=O)N1CCOC2(CCCN(C(=O)CCN3CCCCC3)C2)C1 (stereo unspecified) | -17.75%
Cc1nc[nH]c1-c1c(-c2ccccc2)ncn1C1CCNC1 (stereo unspecified) | 7.819%
Cn1ncnc1CNC1CCCc2cc(F)ccc21 (stereo unspecified) | -3.531%
CCOCC(=O)NC1(c2cccc(Cl)c2)CC1 | -6.24%
Cn1cccc1CN1CCC2(CC1)CN(c1ncccn1)CCO2.O=C(O)C(F)(F)F | 0.2482%
CC(NC(=O)NCCCN(C)S(C)(=O)=O)c1ccncc1 (stereo unspecified) | 10.56%
O=C(C1CCC1)N1C(CN2CCOCC2)[C@]2(O)CC[C@H]1CC2 (stereo partly specified) | 92.68%
CCN(CCO)C(=O)C1CCC(=O)N(Cc2cccc(OC)c2)C1 (stereo unspecified) | 4.416%
Cc1cnc(CN2CCCC2c2noc(C)n2)cn1 (stereo unspecified) | -5.918%
CC(C)c1ccc(C(C)NC(=O)N2CCC(n3cncn3)CC2)cc1 (stereo unspecified) | -4.399%
Cc1nc(C2CCCN2Cc2cc(Cl)c3c(c2)OCO3)no1 (stereo unspecified) | -3.682%

Structure (SMILES) | Percent Effect
CN1CCC(Cc2noc(-c3cccc(OCC(N)=O)c3)n2)CC1 | 14.54%
CC(=O)N1CCCC2(CCN(Cc3ccc(Cl)c(F)c3)C2)C1 (stereo unspecified) | 9.026%
O=C1CC(c2ccsc2)c2c(n(C3CCOCC3)[nH]c2=O)N1 (stereo unspecified) | 5.675%
CC(C)NC(=O)N[C@H]1C[C@@H](Cc2cc(CN3CCOCC3)on2)C1(C)C | -0.1597%
NC(=O)CCN(C(=O)CSc1ccc(F)cc1)c1ccc(F)cc1 | -8.487%
COc1cc2nc(C)sc2cc1NC(=O)CN(C)C(C)C | -15.43%
Cc1ccc(C2CCCCCN2CCCS(C)(=O)=O)o1 (stereo unspecified) | -22.51%
Cc1nc(-c2cc(C(=O)O)co2)cs1 | 4.91%
COc1ccc(C[C@H]2CN(c3nnc(C)s3)CC[C@H]2OC)cc1.O=C(O)C(F)(F)F | 100.4%
NC(=O)c1nc(CN2CCOC(C(F)(F)F)C2)no1 (stereo unspecified) | -3.309%
CN(C)CCN1CC(C(=O)N2CCC(c3cc(=O)[nH]cn3)CC2)CC1=O (stereo unspecified) | 11.42%
COc1cccc(CN2CCC(c3nnc(-c4cnc(C)cn4)o3)C2)c1 (stereo unspecified) | 84.16%
COCCN1CCN(C(=O)c2ccc(COC)o2)[C@H]2CS(=O)(=O)C[C@H]21 | 7.213%
CCc1ccc(CN2C[C@@H]3COC[C@H](NS(C)(=O)=O)[C@@H]3C2)o1.O=C(O)C(F)(F)F | 136.7%
CCN(Cc1ccco1)C(=O)C1=NN(c2ccccc2)C(=O)CN1 | 5.452%
Cc1c(CS(C)(=O)=O)cccc1NC(=O)CC1CCCC1 | -14.57%
Nc1nc2nc(C3CCCN(C(=O)c4cnccn4)C3)ccc2s1 (stereo unspecified) | 126%
COc1cccc(COCC(=O)NC(C(N)=O)c2ccccc2)c1 (stereo unspecified) | -6.273%
CCn1ccnc1CN1CCN(CCOc2cccc(C#N)c2)CC1 | -6.749%
CCOc1ccc(N2CCC(C(O)c3ccccc3)CC2)nn1 (stereo unspecified) | -5.535%
O=C(O)C(F)(F)F.O=C(c1cscn1)N1CCc2ncnc(-c3cccnc3)c2CC1 | 99.58%
O=C(O)C(F)(F)F.O=C(c1ccc(O)cc1)N1C[C@@H]2OCCN(c3ncccn3)[C@@H]2C1 | 101.3%
COC[C@@]12CCO[C@@H]1CCN(C(=O)C1CCOCC1)C2 | 4.117%

Structure (SMILES) | Percent Effect
Cc1ccc(S(=O)(=O)N(C)Cc2nccs2)cc1N(C)C | 7.403%
CCC(Nc1cccc(Oc2ccc(C#N)cc2)c1)C(N)=O (stereo unspecified) | 17.41%
CN1CCN([C@@H]2CCN(C(N)=O)[C@H]2Cc2ccccc2)CC1 | -47.59%
COC(=O)C1CCN(c2cncc(-n3nc(C)cc3C)n2)CC1 | -8.177%
Cc1nc(N(C)C)nc2c1COCC21CCN(C(=O)NC(C)C)C1 (stereo unspecified) | 14.65%
Cc1nc(C)n(CC2CCCN2Cc2cn(-c3ccccc3)nn2)n1 (stereo unspecified) | -1.626%
O=C(Cn1ccnc1)N1C[C@@H]2CC[C@H](Oc3ccc(Cl)cc3)[C@@H]2C1 | 109.7%
O=C(N[C@@H]1CCNC[C@H]1O)c1ccc(F)c(F)c1 | 7.783%
O=C(O)c1ccc(N2CCC(Oc3ccc(Cl)cc3)CC2)nc1 | 7.355%
Cc1cc2[nH]c(CN3CCOC(c4ccc(Cl)cc4)C3)cc(=O)n2n1 (stereo unspecified) | -2.359%
CCOc1ccccc1OCCN(C)Cc1nccn1C | 8.395%
COc1ccc(CN2CCCn3cncc3C2)cc1Cn1cncn1 | 17.87%
O=C(Nc1cc(F)ccc1OCC1CCCO1)N1CCCC1 (stereo unspecified) | 75.82%
Cn1ccc2c(ccn2CC(=O)Nc2ccc(Br)cc2)c1=O | 150.6%
O=C(NCC1CCCCC1)N1C[C@H]2C[C@H](C(=O)N3CCOCC3)[C@@H](C1)O2 | -10.09%
Cc1noc(C2CCN(C(=O)CCc3nccs3)CC2)n1 | 4.096%
CC(C)CNC(=O)[C@H]1C[C@@H]2CN(C(=O)NCC3CCCCC3)C[C@H]1O2 | -20.2%
COc1ncnc(N)c1CNCCOc1ccccc1Cl | -0.9521%
c1cc(CN2CCC(CCn3cccn3)CC2)cc(Cn2cccn2)c1 | -8.775%
Cc1ncc(CN2CCCC(O)(c3ccc(F)cc3)CC2)n1C.O=C(O)CC(O)(CC(=O)O)C(=O)O (stereo unspecified) | 96.51%
CCOc1cccc(NC(=O)c2cscn2)n1 | -16.65%
Cc1c[nH]c(CN(C)C(=O)c2ccc(CSc3nnc[nH]3)o2)n1 | -3.87%
